In all, about 53,000 compounds went through this assay and about 900 (1.7%) showed an effect of 50% or more. The entries come from a sample that favours strong results as a whole.

For the assay, the system named is Mycobacterium tuberculosis. Description: Cornell - Phenotypic assay to identify agents that inhibit growth of Mycobacterium tuberculosis. The class given is functional. Set-up: scale not given: direction of the effect not stated beside the values. To be noted: 10 mM as filed; unlikely as a test dose.
As to `Cc1cc(-c2ccccc2)nc(C2CCCN2S(C)(=O)=O)n1` (stereo unspecified), the “Percent Effect” value is on record as -11.27%. For `Cn1cncc1CN1CCCC1c1cncc(Oc2ccc(Cl)cc2)n1` (stereo unspecified) the value was -20.26%. On to `Cc1[nH]/c(=N\C(=O)c2csc(NC3CCCC3)n2)sc1C`, for which the “Percent Effect” value is 105%. Next, `COCc1nc2c(o1)CN(C(=O)NCc1ccccc1)C2`: -49.74%. For `CC(C)COCCCNC(=O)c1cccnc1N1CCOCC1` the value was 3.314%; for `COCc1nc(C2CCN(Cc3ncc[nH]3)CC2)no1`, -22.72%; for `Fc1ccc(F)c(CN2CCC(c3cnccn3)CC2)c1`, -8.862%. For `O=C(Nc1ccccc1-c1cccs1)N1CCN(CC(F)F)CC1` the value was -4.883%; for `CCN1CCN(C(=O)NCc2cccnc2-n2cccn2)CC1`, -23.25%; for `Cc1ccccc1CC(=O)N[C@@H]1CCC[C@@H](N2CCNC(=O)C2)[C@@H]1O`, 3.763%.

Take `COC1CCN(C(=O)CC(C)(C)C)CC(=O)N(C)c2ccccc21` (stereo unspecified): the “Percent Effect” value is reported as 2.903%. In the case of `O=C1C(n2nnc(-c3cccs3)n2)CCN1CC(F)(F)F` (stereo unspecified), the “Percent Effect” value was 21.02%. For `O=C(Cc1csc(-c2ccoc2)n1)NCCC(=O)N1CCCCC1` the value was -18.79%; for `O=C(CC(SC1CCCCC1)C(=O)O)c1ccc(Cl)cc1` (stereo unspecified), 11.66%; for `Cn1ccc(CNC(=O)Nc2ccc(S(=O)(=O)C(F)F)cc2)c1`, 50.21%.

In the case of `Cc1noc(C(C)N2CCN(CC(=O)N3CCOCC3)CC2)n1` (stereo unspecified), the “Percent Effect” value is given as -22.01%. For `O=C(NCC(O)c1ccoc1)Nc1cccs1` (stereo unspecified) the value was 104.6%; for `CN(Cc1ccco1)C(=O)Nc1cc(C(F)(F)F)c[nH]c1=O`, -17.34%. `Cc1cccc(S(=O)(=O)N2C[C@@H]3C[C@@H](c4nnc(C)[nH]4)O[C@@H]3C2)c1`: the “Percent Effect” value is -10.6%. For the molecule `COc1cccc(CCC2CCCN(C(C)=O)C2)c1` (stereo unspecified), the “Percent Effect” value is 19.46%. As for `O=S(=O)(NC1CCCCC12OCCO2)c1cc(F)cc(F)c1` (stereo unspecified), the “Percent Effect” value is on record as 56.69%. For `CO[C@H]1C[C@@H]2CN(C(=O)c3ccc(C)s3)C[C@@H]2C1` the value was 41.56%; for `CC[C@@H]1N(Cc2ccsc2)CCC[C@]12CCC(=O)N2C.O=C(O)C(F)(F)F`, 2.508%. Next, `O=C1NC2(CCc3ccccc31)CCN(C(=O)c1ccncc1)C2` (stereo unspecified): 9.772%; `Cc1ccc(-c2cc(N)c(=O)n(CC(=O)NC3CCCCC3)n2)s1`: 21.23%; `NC(=O)C1CN(C(=O)Nc2cc(Cl)cc(Cl)c2)CCO1` (stereo unspecified): 103.4%. Next, `Cc1ccc(OCc2nc(CNCCn3cccn3)cs2)cc1`: 44.09%. As to `Cc1nc(CN2CCCC(NCc3sccc3C)C2)no1` (stereo unspecified), the “Percent Effect” value worked out at -19.65%. Next, `CC(C)Sc1ncccc1C(=O)NCc1ccc(O)cc1`: -23.95%; `CCN(CC)c1ccc(NS(=O)(=O)c2cccnc2)cn1`: 24.54%; `COc1ccc(-c2nc(CNC(C)Cn3cccn3)cs2)cc1` (stereo unspecified): 49.5%.

With `Cn1ncc2c(N3CCC(CCO)CC3)nc(C(C)(C)C)nc21`, the “Percent Effect” value is on record as 26.71%.

For the molecule `O=C(Cn1ncc2c(c1=O)CCCCC2)Nc1cccc2[nH]ccc12`, the “Percent Effect” value was determined as 32.47%. For `Cc1noc(CCCC(=O)NCCc2cc3ccccc3[nH]2)n1` the value was 55.01%. For `Cn1ccc(NC(=O)CN2CCN(C3CCCC3)C(=O)C2)n1` the value was 47.35%. For `CCn1c(C)nnc1SCCn1cc(-c2nccs2)nn1` the value was -8.266%; for `COc1cccc(NC(=O)NCc2cnn(C)c2)c1`, 2.363%. Regarding `CCc1csc(C2CCCN(C(=O)c3ccc(=O)n(CC)n3)C2)n1` (stereo unspecified), the “Percent Effect” value is -10.64%. For `Cc1cc(NCc2ccco2)nc2[nH]nc(N)c12` the value was 73.02%.

Consider `Cc1cc(N2CCC(C(=O)O)(n3ccc(C(C)(C)C)n3)CC2)nc(N)n1`, for which the “Percent Effect” value is reported as 5.557%. `Cc1nnsc1C(=O)NCCNS(=O)(=O)c1cccs1`: the “Percent Effect” value is -32.34%. Next, `CCc1noc(CN(CCC2CCCCC2)CC(N)=O)n1`: 4.193%; `O=C(c1ncccn1)N1C[C@@H]2CC[C@H](Oc3cccc(F)c3)[C@@H]2C1`: 15.44%; `CCS(=O)(=O)Nc1ccn(Cc2ccc(F)cc2Cl)n1`: 28.06%.

For `Cn1ncc2c1CN(Cc1ccc(F)cc1)CC2COCC1CC1.O=C(O)C(F)(F)F.O=C(O)C(F)(F)F` (stereo unspecified), the “Percent Effect” value was -21.09%. Next, `CC(=O)N1CCC(c2nc(C)cc(-c3ccccc3C(=O)O)n2)CC1`: -42.06%. For `CCCOc1ccc(Cl)cc1CNc1ncnc2oc(C)nc12` the value was 65.32%. For `CCC1CCCCN1C(=O)Cn1nc(-c2cc(C)oc2C)cc(N)c1=O` (stereo unspecified) the value was 52.47%; for `COc1ncc(C(=O)NCc2ccc(Br)cc2)cn1`, 25.41%. Regarding `CN1CC(=O)N(c2ccsc2)CC12CCN(S(=O)(=O)C1CC1)C2.O=C(O)C(F)(F)F` (stereo unspecified), the “Percent Effect” value is on record as 6.764%. Next, `COc1cn(-c2ccccc2)nc1C(=O)NCCN1CCCC(C)C1` (stereo unspecified): -24.88%; `COCc1nc2cc(NCc3ncc[nH]3)ccc2o1`: 107.7%.

As to `CN1CCN(Cc2cn3c(n2)CN(Cc2ccncc2)CC3)CC1`, the “Percent Effect” value is reported as -19.75%. For `Cc1cccc(C)c1NC(=O)CC(CN1CCN(C)CC1)C(=O)O` (stereo unspecified) the value was 68.43%; for `Cn1ccc2ccc(C(=O)NC3CCOC(C)(C)C3)cc21` (stereo unspecified), 33.83%. For `CC(=O)N1CCCC1c1ccnc(Nc2cncnc2)n1` (stereo unspecified) the value was -12.16%.

`N#Cc1cccc(NC2CC(=O)N(CCCc3ccccc3)C2)n1` (stereo unspecified): the “Percent Effect” value amounted to 2.519%. Next, `O=c1oc2ccccc2n1CCN(CC1CCOC1)C1CC1` (stereo unspecified): 23.76%; `CN1CCC(NC(=O)Nc2ccc(Br)c(F)c2)C1=O` (stereo unspecified): 8.703%; `Cc1cccc(OC2CCN(C(=O)c3ccc4c(c3)OCO4)CC2)n1`: 37.52%. Next, `COc1ccc(-c2nc(CN3CCCC(OC)C3)c(C)o2)c(F)c1` (stereo unspecified): 56.05%; `COCCN1CCC(CNC(=O)c2ccnc(-n3ccnc3)c2)CC1`: -23.45%.

Take `NC(=O)c1ccc(OCC(=O)N2CCCC2c2ccc[nH]2)cc1` (stereo unspecified): the “Percent Effect” value stood at -7.16%.

Turning to `CCCc1noc(CN2CCCC2c2ccsc2)n1` (stereo unspecified), the “Percent Effect” value came to 52.86%. On to `COCC1CN(Cc2ccc(OC)cc2)Cc2nn(C)cc21.O=C(O)C(F)(F)F` (stereo unspecified), for which the “Percent Effect” value came to 102.7%. For `CN(C)CCCNC(=O)c1ccccc1NC(=O)c1ccccc1Cl`, the “Percent Effect” value was 2.69%. Next, `CC(C)c1nc(-c2cc(C(=O)O)c3ccccn23)cs1`: 89.3%; `COc1ccccc1C1(CNc2nnc(C)c(C)c2C#N)CCOCC1`: -5.763%; `O=C(c1cnccn1)N1CC(S(=O)(=O)c2ccc(Cl)cc2)C1`: 17.17%. For `CCOC1CC2(CCN(c3cnccn3)CC2)c2ccccc21` (stereo unspecified) the value was 32.32%. Next, `CCNC(=O)c1ccoc1CN1c2ccccc2CC1C` (stereo unspecified): 70.88%; `CCN1CCCC(NC(=O)CCn2c(C(F)F)cc3cccnc32)C1` (stereo unspecified): 6.84%.

In the case of `Cn1cc(NC(=O)C2CC(=O)N(c3n[nH]c4cccc(F)c34)C2)cn1` (stereo unspecified), the “Percent Effect” value was -30.85%. Next, `CC1CCN(c2ccc(=O)n(CC(=O)NCCc3ccccc3)n2)CC1`: 45.57%; `CS(=O)(=O)N1CCCC1C(=O)Nc1cnc2n1CCCC2` (stereo unspecified): 9.053%; `CN(C)C(=O)CN1CCCC(c2nccnc2-c2cccc(Cl)c2)C1` (stereo unspecified): 27.94%. For `CC1c2cccn2CCN1C(=O)CCCc1nc(-c2ccco2)no1` (stereo unspecified) the value was 8.285%. Next, `Cc1ccc(C)c(CNC(=O)NC(C)(C(=O)O)c2ccco2)c1` (stereo unspecified): 50.37%; `COCCn1ccc2c(NC(=O)c3n[nH]c4c3CCCC4)cccc21`: 70.2%.

On to `CCCNC(=O)CCNC(=O)N1CCC(=Cc2ccccc2)CC1`, for which the “Percent Effect” value worked out at -1.003%.

For the molecule `CC(C)n1cnnc1Cn1ccc2ncccc2c1=O`, the “Percent Effect” value turned out to be -16.96%. Next, `O=C(c1cc(C2CC2)[nH]n1)N1CCN(Cc2ccccc2)CC1`: 7.865%; `Cc1ccc(CCCC(=O)N(C)CCN2CCOCC2)cc1`: -37.37%. As for `COC1CCN(S(=O)(=O)NCC2COc3ccccc3C2)CC1` (stereo unspecified), the “Percent Effect” value is listed as 23.14%. Turning to `NC(=O)N1CCC(C(=O)NC2CCc3nccn3C2)CC1` (stereo unspecified), the “Percent Effect” value was found to be -11.45%. Next, `O=C(NCc1ccccc1)N1CCC(Oc2ncccc2Br)CC1`: -14.28%; `CN(C)c1nccc(C2CCN(C3CCCCC3O)CC2)n1` (stereo unspecified): -26.39%. `Cc1nc2c(c(NCc3cnc4c(c3)CCC4)n1)CNC2`: the “Percent Effect” value is on record as 4.431%. In the case of `CN(Cc1nc2ccccc2n1C)C(=O)CCc1cscn1`, the “Percent Effect” value was determined as 3.18%. For `NC(=O)c1cnc(NC2CCN(c3ccccc3)CC2)c(Cl)c1` the value was 48.08%; for `Cc1cnc(-c2nc(O)c3c(n2)CN(C(=O)C2CCCC2)CC3)cn1`, -5.983%. `O=C1C(Nc2nccn3cnnc23)CCN1c1cccc(Cl)c1` (stereo unspecified): the “Percent Effect” value stood at -12%. Next, `O=C(Nc1cccc(OCc2ccc(F)cc2)c1)C1COCCO1` (stereo unspecified): 107.1%; `CN(C)[C@@H]1CN(C(=O)c2cc3cccc(F)c3[nH]2)C[C@H]1O`: 57.85%. For `Cn1cc(-c2nc(C(=O)N3CCCC3c3cnn(C)c3)cs2)cn1` (stereo unspecified) the value was 20.68%; for `Cc1occc1C(=O)Nc1ccnc(OC2CCOC2)c1` (stereo unspecified), 6.262%; for `CCNc1ncc(C(=O)NCc2ccc3nsnc3c2)cn1`, 105.6%. With `CN(C(=O)NC1CC1)C1CCN(c2ccc(Cl)cc2)CC1`, the “Percent Effect” value worked out at 17.37%.

As to `COCC(C)N1CCN(CCc2ccc3c(c2)CCO3)CC1` (stereo unspecified), the “Percent Effect” value is listed as -12.27%. For `CC(C)N(C)Cc1n[nH]c2c1CCN(C(=O)c1ccc[nH]1)C2.O=C(O)C(F)(F)F` the value was -20.42%. As for `O=C(Nc1ccccc1OC1CCOC1)c1ccon1` (stereo unspecified), the “Percent Effect” value turned out to be -36.9%.

For the origin of these results see ChEMBL document CHEMBL3988442, “University of Dundee, Small-Polar-MMV Screening Library” (2021).
